# Results reported in PubChem BioAssay (Tox21).
# Results filed as inconclusive are left out. The source made the active and inactive calls. Calls come from the whole dose curve.
# Assay: qHTS assay for small molecule agonists of the p53 signaling pathway - cell viability (AID 651633);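 note: p53RE-bla HCT reporter cells with a stable beta-lactamase p53 reporter; nearly all actives have a fitted effect of over 30% in size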
# Conditions: p53RE-bla HCT-116 viability, ATP luminescence, 16 h; series mostly up to 83.3 µM
# Excerpt: National Center for Advancing Translational Sciences [NCATS]
# NIH Chemical Genomics Center [NCGC]
# U.S. Environmental Protection Agency [EPA]
# National Institutes of Environmental Health Sciences [NIEHS]
# National Toxicology Program [NTP]
# U.S. Food and Drug Administration [FDA]
# p53, a tumor suppressor protein, is activated following cellular insult, including DNA damage and other cellular stresses. The activation of p53 regulates cell fate by inducing DNA repair, cell cycle arrest, apoptosis, or cellular senescence. The activation of p53, therefore, is a good indicator of DNA damage and other cellular stresses. […] The activation of the reporter gene under culture conditions can be detected by fluorescence intensity. This cell line was used to screen the Tox21 compound library in a 1536-well plate format and to identify agonists that activate the p53 signaling pathway.
# Tox21 Assay Protocol Summary:
# The p53RE-bla cells were dispensed at 4,000 cells/5 ul/well in 1536-well black wall/clear bottom plates using a Multidrop dispenser. After the assay plates were incubated at a 37 C/5% CO2 incubator for 5 hours, 23 nL of compounds dissolved in DMSO, positive controls or DMSO only was transferred to the assay plate by a pin tool. The plates were incubated at 37 C for 16 hours. After 1 uL of LiveBLAzerTM B/G FRET substrate was added using a Flying Reagent Dispenser, the plates were incubated at room temperature for 2 hours, and fluorescence intensity was measured by an Envision plate reader.
# For cell viability readout that measures cytotoxicity, 4 ul/well of CellTiter-Glo reagent was added into the assay plates using a Flying Reagent Dispenser. After 30 min incubation at room temperature, the luminescence intensity in the plates was measured using a ViewLux plate reader.
row,Structure (SMILES),outcome
1,Cn1nnc2c(C(N)=O)ncn2c1=O,inactive
2,CC1CCc2c(N3CCC(O)CC3)c(F)cc3c(=O)c(C(=O)O)cn1c23 (stereo not given),inactive
3,CN(C)CCCO[C@@H]1[C@H]2OC(C)(C)O[C@H]2O[C@@H]1C(O)CO (stereo not given in full),inactive
4,OC1OCCOC1O (stereo not given),inactive
5,CCC(C)C(C)=O (stereo not given),inactive
6,CC1=C(C(=O)O)N2C(=O)[C@@H](NC(=O)[C@H](N)C3=CCC=CC3)[C@H]2SC1,inactive
7,C=CC(=O)OCC1CCCO1 (stereo not given),inactive
8,Cc1ccnc(N)c1,inactive
9,CC(C)=CCC[C@@](C)(O)[C@H]1CC=C(C)CC1,inactive
10,O=C(CCCCC(=O)Nc1c(I)cc(I)c(C(=O)O)c1I)Nc1c(I)cc(I)c(C(=O)O)c1I,inactive
11,CCCCCCC1(C)CCC(=O)O1 (stereo not given),inactive
12,CC(CO)(CO)CO,inactive
13,CC(=O)O[Si](C)(OC(C)=O)OC(C)=O,inactive
14,CC(=O)c1cc(C)oc1C,inactive
15,CC(C)Nc1ccccc1,inactive
16,O=NN(CCCl)C(=O)NC1CCCCC1,inactive
17,O=C=NCC1CCCC(CN=C=O)C1 (stereo not given),inactive
18,O=Cc1ccccc1Cl,inactive
19,CCCCOC(=O)[C@H](C)O,inactive
20,NCCOCCN,inactive

row,Structure (SMILES),outcome
1,CCNC(=O)NCc1cccc(Cl)c1,inactive
2,CCCCC1CCC(O)CC1 (stereo not given),inactive
3,C=CCCCCCCCC,inactive
4,O=[N+]([O-])c1c(Cl)cc(Cl)cc1Cl,inactive
5,C/C(CC(C)C)=N\O,inactive
6,C[C@@H](O)C(=O)O,inactive
7,C=CC/C=C/C,inactive
8,CCOC(=O)CC1(C)OCC(C)O1 (stereo not given),inactive
9,C[C@H]1[C@@H](c2ccccc2)NC(=O)N1C,inactive
10,COP(=O)(O)OP(=O)(O)OC,inactive
11,C[Si]1(C)O[Si](C)(C)O[Si](C)(C)O[Si](C)(C)O[Si](C)(C)O1,inactive
12,CN(C)CCN(C)CCO,inactive
13,C=CCN1C[C@H](C(=O)N(CCCN(C)C)C(=O)NCC)C[C@@H]2c3cccc4[nH]cc(c34)C[C@H]21,inactive
14,c1ccc(B(c2ccccc2)c2ccccc2)cc1,inactive
15,CCC(C)OC(C)CC (stereo not given),inactive
16,CCOc1cccc(N)c1,inactive
17,CC(=O)CC(=O)Nc1ccc(C)cc1C,inactive
18,OCCN1CCOCC1,inactive
19,C=C(C)C1CC=C(C)C(=O)C1 (stereo not given),inactive
20,C/C=C(\C)C(=O)OCCc1ccccc1,inactive
